According to the supplement of paper PMC12645437, “Orthogonal IMiD-Degron Pairs Induce Selective Protein Degradation in Cells” (ACS Chemical Biology, 2025):
Over roughly 8,300 sequences, “log2 fold change of degron read counts, EGFP-low vs EGFP+ sorted cells (limma voom), compound-induced degradation” has its median near -1.1; the highest 2% begin near 3.2. Only a selection was taken, and the highest values are over-represented in it overall.

T1: CRBN, Q96SW2
T1 chain: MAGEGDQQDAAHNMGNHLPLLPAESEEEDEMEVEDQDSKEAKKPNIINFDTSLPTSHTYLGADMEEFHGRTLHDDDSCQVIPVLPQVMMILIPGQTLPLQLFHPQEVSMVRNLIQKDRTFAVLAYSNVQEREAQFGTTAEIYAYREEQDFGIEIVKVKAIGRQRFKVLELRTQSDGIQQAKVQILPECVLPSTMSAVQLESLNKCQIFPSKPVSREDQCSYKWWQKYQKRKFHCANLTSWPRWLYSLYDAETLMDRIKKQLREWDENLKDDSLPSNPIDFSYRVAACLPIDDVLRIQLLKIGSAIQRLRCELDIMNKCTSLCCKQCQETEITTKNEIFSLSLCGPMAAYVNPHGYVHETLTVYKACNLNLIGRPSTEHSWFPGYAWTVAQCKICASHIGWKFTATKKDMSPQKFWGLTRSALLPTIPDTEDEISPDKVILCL

B1: 46F_47E_49E_50I_52G_53H_54G_55F_67L_, Q9UKT9 (peptide)
chain: FECEICGHGFTQKGNLLRHIKL
B2: 46F_47T_49E_50I_52G_53R_54L_55F_67L_, Q9UKT9 (peptide)
chain: FTCEICGRLFTQKGNLLRHIKL
B3: 46L_47W_49N_50Q_52G_53F_54P_55C_67L_, Q9UKT9 (peptide)
chain: LWCNQCGFPCTQKGNLLRHIKL
B4: 46F_47Y_49P_50Q_52G_53A_54W_55F_67L_, Q9UKT9 (peptide)
chain: FYCPQCGAWFTQKGNLLRHIKL
B5: 46F_47E_49N_50V_52G_53A_54H_55F_67L_, Q9UKT9 (peptide)
chain: FECNVCGAHFTQKGNLLRHIKL
B6: 46F_47L_49D_50V_52G_53A_54C_55F_67L_, Q9UKT9 (peptide)
chain: FLCDVCGACFTQKGNLLRHIKL
B7: 46F_47W_49P_50I_52G_53R_54E_55F_67L_, Q9UKT9 (peptide)
chain: FWCPICGREFTQKGNLLRHIKL
B8: 46F_47L_49P_50V_52G_53A_54G_55F_67L_, Q9UKT9 (peptide)
chain: FLCPVCGAGFTQKGNLLRHIKL
B9: 46F_47N_49P_50V_52G_53A_54T_55F_67L_, Q9UKT9 (peptide)
chain: FNCPVCGATFTQKGNLLRHIKL
B10: 46F_47G_49P_50V_52G_53A_54T_55F_67L_, Q9UKT9 (peptide)
chain: FGCPVCGATFTQKGNLLRHIKL
B11: 46F_47W_49P_50V_52G_53A_54T_55F_67L_, Q9UKT9 (peptide)
chain: FWCPVCGATFTQKGNLLRHIKL
B12: 46F_47M_49P_50V_52G_53A_54T_55F_67L_, Q9UKT9 (peptide)
chain: FMCPVCGATFTQKGNLLRHIKL
B13: 46F_47K_49P_50V_52G_53A_54T_55F_67L_, Q9UKT9 (peptide)
chain: FKCPVCGATFTQKGNLLRHIKL
B14: 46F_47V_49P_50V_52G_53A_54T_55F_67L_, Q9UKT9 (peptide)
chain: FVCPVCGATFTQKGNLLRHIKL
B15: 46F_47C_49P_50V_52G_53A_54T_55F_67L_, Q9UKT9 (peptide)
chain: FCCPVCGATFTQKGNLLRHIKL
B16: 46F_47D_49P_50V_52G_53A_54T_55F_67L_, Q9UKT9 (peptide)
chain: FDCPVCGATFTQKGNLLRHIKL
B17: 46F_47L_49P_50V_52G_53A_54T_55F_67L_, Q9UKT9 (peptide)
chain: FLCPVCGATFTQKGNLLRHIKL
B18: 46F_47E_49P_50V_52G_53A_54T_55F_67L_, Q9UKT9 (peptide)
chain: FECPVCGATFTQKGNLLRHIKL
B19: 46F_47Q_49P_50V_52G_53A_54T_55F_67L_, Q9UKT9 (peptide)
chain: FQCPVCGATFTQKGNLLRHIKL
B20: 46F_47F_49P_50V_52G_53A_54T_55F_67L_, Q9UKT9 (peptide)
chain: FFCPVCGATFTQKGNLLRHIKL
B21: 46F_47R_49N_50Q_52G_53H_54P_55F_67L_, Q9UKT9 (peptide)
chain: FRCNQCGHPFTQKGNLLRHIKL
B22: 46F_47W_49P_50I_52G_53R_54R_55F_67L_, Q9UKT9 (peptide)
chain: FWCPICGRRFTQKGNLLRHIKL
B23: 46F_47D_49N_50Q_52G_53R_54P_55F_67L_, Q9UKT9 (peptide)
chain: FDCNQCGRPFTQKGNLLRHIKL
B24: 46F_47T_49E_50V_52G_53A_54K_55F_67L_, Q9UKT9 (peptide)
chain: FTCEVCGAKFTQKGNLLRHIKL
B25: 46F_47V_49P_50I_52G_53H_54V_55F_67L_, Q9UKT9 (peptide)
chain: FVCPICGHVFTQKGNLLRHIKL
B26: 46F_47F_49N_50Q_52G_53H_54R_55F_67L_, Q9UKT9 (peptide)
chain: FFCNQCGHRFTQKGNLLRHIKL
B27: 46F_47T_49S_50V_52G_53H_54M_55F_67L_, Q9UKT9 (peptide)
chain: FTCSVCGHMFTQKGNLLRHIKL
B28: 46F_47A_49P_50V_52G_53A_54T_55F_67L_, Q9UKT9 (peptide)
chain: FACPVCGATFTQKGNLLRHIKL
B29: 46F_47H_49P_50V_52G_53A_54T_55F_67L_, Q9UKT9 (peptide)
chain: FHCPVCGATFTQKGNLLRHIKL
B30: 46F_47Y_49P_50V_52G_53A_54T_55F_67L_, Q9UKT9 (peptide)
chain: FYCPVCGATFTQKGNLLRHIKL

Molecular target: T1, CRBN, Q96SW2
Assay: log2 fold change of degron read counts, EGFP-low vs EGFP+ sorted cells (limma voom), compound-induced degradation; higher = more compound-induced degradation of the degron-EGFP fusion; degrons are variants of IKZF1/3 zinc finger 2; compound dose not given here
Settings: Jurkat, 18 h
[1] = compound: compound 19 (5-tert-butyl-thalidomide)
[2] = compound: compound 22 (5-morpholino-thalidomide)
[3] = compound: compound 33 (diphenyl IMiD analogue)
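Note: pooled lentiviral library of zinc finger degron-EGFP fusions in mCherry-positive Jurkat cells, FACS-sorted after compound exposure, with degron abundance counted by next-generation sequencing.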

Sequence | log2 fold change of degron read counts [1] | log2 fold change of degron read counts [2] | log2 fold change of degron read counts [3] | log2 fold change of degron read counts (compound: thalidomide)
B1 | -3.39 | -3.7 | -2.59 | -2.45
B2 | -2.87 | -2.3 | -0.938 | -0.343
B3 | -0.74 | -1.09 | -1.33 | -1.27
B4 | -0.595 | -1.07 | -0.405 | -1.33
B5 | -2.58 | -2.72 | -0.566 | -0.594
B6 | -1.03 | -2.05 | 0.211 | -0.875
B7 | 0.147 | -0.132 | 1.23 | -0.495
B8 | 1.38 | 0.0992 | 1.5 | 0.959
B9 | 1.23 | -0.0199 | 1.21 | 0.0692
B10 | 3.66 | 2.4 | 2.06 | 1.12
B11 | 2.12 | 3.45 | 1.55 | 0.523
B12 | -1.09 | 0.0816 | 1.9 | 1.06
B13 | -1.61 | -2.57 | -2.5 | -0.961
B14 | -1.12 | 1.27 | 1.62 | 2.01
B15 | 1.17 | 1.86 | 2.81 | 2.11
B16 | 1.07 | -0.459 | 0.762 | 1.24
B17 | -1.39 | -1.44 | 0.984 | 1.09
B18 | -0.45 | -0.774 | 1.74 | 2.82
B19 | 0.396 | 2.89 | 2.57 | 3.79
B20 | 2.59 | 3.54 | 1.59 | 1.17
B21 | -1.26 | -1.57 | -1.18 | -0.69
B22 | -0.549 | 1.78 | -0.519 | -0.365
B23 | -2.11 | -2.72 | -2.47 | -2.01
B24 | 0.575 | 1.8 | -0.259 | 2.77
B25 | -1.93 | -1.85 | -1.17 | -0.831
B26 | -1.77 | -1.83 | -1.97 | -1.98
B27 | -2.72 | -3.24 | -2.66 | -2.24
B28 | 3.23 | 1.68 | 1.17 | 0.555
B29 | 1.14 | 1.21 | 1.72 | -0.00776
B30 | 2.81 | 3.38 | 2.28 | 1.02
